Among the data in PubChem BioAssay (EPA / NIEHS) are outcome and AC50 values, retold here.

Broadly, the AC50 is the concentration giving half of the maximal activity seen.

Molecules are shown by their SMILES. Values joined by “and” are separate entries in the source; they are usually repeats but may differ in a detail not shown here. Equal entries are not always repeated. Active and inactive are the calls of the source. Rule for the calls: active = hit-call score of the fitted dose curve at least 0.9, where 1 is the maximum; inactive = score below 0.9.

This experiment can be described thus: CCTE_Shafer_MEA_dev_inter_network_spike_interval_mean: CCTE's Neural Network Formation Assay for Mean Inter-network Spike Interval, Shafer Lab (AID 2284047).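 For AC50: potency for a decrease in mean inter-network spike interval below DMSO.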 The procedure:
CCTE_Shafer_MEA_dev assay is conducted using Axion Biosystems 48 well microelectrode array (MEA) plates and Maestro recording system. Each well of the MEA plate contains a grid of 16 microelectrodes embedded in the culture surface. Electrically active cells, such as neurons, can be cultured over the electrodes, and electrical activity in these cells can be recorded extracellularly. The spontaneous firing of neurons is captured from each electrode on a microsecond timescale providing both temporally and spatially precise data. […] The CCTE_Shafer_MEA_dev assay uses primary cultures of rat cortical neurons. Recordings are made on days post-plating 5, 7, 9 and 12. As these cultures mature over time, neural networks develop functional activity and form cohesive networks in which electrical activity can be highly coordinated. CCTE_Shafer_MEA_dev_inter_network_spike_interval_mean is 1 of 19 assay components of the CCTE_Shafer_MEA_dev assay. It measures the average time interval between network spikes (temporally-clustered groups of actional potential firing across multiple electrodes) as the average time between peaks of consecutive network spikes during a recording in a microelectrode array (MEA) using Axion Biosystems Maestro 768 channel amplifier with the AxIS adaptive spike detector. To collapse across multiple recordings made on days post-plating 5, 7, 9 and 12, the trapezoidal area-under-the-curve of the component is calculated.Data from the assay component CCTE_Shafer_MEA_dev_inter_network_spike_interval_mean was analyzed into 1 assay endpoint. This assay endpoint, CCTE_Shafer_MEA_dev_inter_network_spike_interval_mean, was analyzed in the negative analysis fitting direction relative to DMSO as the negative control and baseline of activity. Using a type of functional reporter, gain or loss-of-signal activity can be used to understand electrical activity.
On the day prior to culture, each well was coated thoroughly with 150 uL of 0.05% polyethyleneimine (PEI, Sigma Cat P3143) in 50 mM HEPES (Sigma Cat H7523) at a pH of 8. The plate was incubated at 37C for one hour. PEI was rinsed out with 500 uL of sterile water three times. Plates were stored at 4C until the day of culture. This culture was plated at a seeding density of 1.5 x 10^5 cells/well on a 48-well MEA plate, prepared as described above. Cells were administered via a 25 uL media/laminin ([…]; Sigma Cat L2020-1MG) drop directly onto the microelectrode array, as adding the cells with the laminin results in better attachment than pre-coating with laminin. After 2 hours, an additional 475 uL of cortical media was added and the cells returned to the incubator. Exposure starts at day 0 of plating and is continued over twelve days of network development until the experiment is terminated. Cells are fed with fresh medium on DIV 5 and 9, following the recordings on those days. The entire volume of media in the well is exchanged and any vehicle or compound treatment is renewed. Complete details are found in OP-NHEERL/ISTD/SBB/TJS/2015-03-r0 (available on request, email shafer.tim@epa.gov). Measurement of the electrical activity is non-invasive, and recordings can be made from the same plate over multiple different days of the culture. In cortical neurons, this allows for the measurement of extracellular action potentials over the period during which networks form in the MEA plate.
Take `O=C(O)C(F)(F)C(F)(F)C(F)(F)C(F)(F)C(F)(F)C(F)(F)C(F)(F)C(F)(F)F`: the result was inactive.

With `ClC(Cl)=C(c1ccc(Cl)cc1)c1ccc(Cl)cc1`, the molecule was classed as inactive.

With `CCC(C)(c1ccc(O)cc1)c1ccc(O)cc1`, the result was inactive.

With `CO/C=C(/C(=O)OC)c1ccccc1COc1cccc(C(F)(F)F)n1`, the AC50 is 364 nM (active) and 752 nM (active).

With `ClC1=C(Cl)[C@]2(Cl)[C@@H]3[C@@H]4C[C@@H]([C@H]5O[C@@H]45)[C@@H]3[C@@]1(Cl)C2(Cl)Cl`, the result was inactive.

Take `CCOP(=S)(OCC)SCSC(C)(C)C`: the molecule was classed as inactive.

Turning to `Clc1ccc(C(c2ccccc2Cl)C(Cl)(Cl)Cl)cc1` (stereo unspecified), the call was inactive.

Consider `c1cc2ccc3cccc4ccc(c1)c2c34`, for which the outcome was inactive.

For `O=S(=O)(O)C(F)(F)C(F)(F)C(F)(F)C(F)(F)F`, the molecule was called inactive.

On to `O=C(O)C(F)(F)C(F)(F)C(F)(F)C(F)(F)C(F)(F)F`, for which the molecule was classed as inactive.

`ClC1=C(Cl)[C@]2(Cl)[C@@H]3[C@@H](Cl)[C@H]4O[C@H]4[C@@H]3C1(Cl)C2(Cl)Cl`: the result was inactive.

Regarding `COc1ccc(O)c(C(C)(C)C)c1`, the molecule was classed as inactive.

As for `Oc1ccc(C(c2ccc(O)cc2)(C(F)(F)F)C(F)(F)F)cc1`, the outcome was inactive.

For `C=CC(N)=O`, the result was inactive.

As for `O=S(=O)(O)C(F)(F)C(F)(F)C(F)(F)C(F)(F)C(F)(F)C(F)(F)F`, the molecule was classed as inactive.

As to `NS(=O)(=O)C(F)(F)C(F)(F)C(F)(F)C(F)(F)C(F)(F)C(F)(F)C(F)(F)C(F)(F)F`, the molecule was called inactive.
